# In publication PMC4336329 (PLoS ONE, 2015):
# The campaign covered roughly 310,000 compounds. About 14,000 (4.5%) showed an effect of 50% or more. Effects have a minus sign here. For the sample, strong results were picked, then their nearest neighbours and some compounds at random.
# Biological target: human ether-à-go-go-related gene (hERG) potassium channel (human, UniProt Q12809)
# Assay: primary screen, population patch clamp on CHO cells stably expressing hERG; higher = less effect of the substance
# 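Further: peak tail current of the secondary pulse compared with the same well before compound.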
# Sequence of human ether-à-go-go-related gene (hERG) potassium channel (Q12809 whole entry, looked up): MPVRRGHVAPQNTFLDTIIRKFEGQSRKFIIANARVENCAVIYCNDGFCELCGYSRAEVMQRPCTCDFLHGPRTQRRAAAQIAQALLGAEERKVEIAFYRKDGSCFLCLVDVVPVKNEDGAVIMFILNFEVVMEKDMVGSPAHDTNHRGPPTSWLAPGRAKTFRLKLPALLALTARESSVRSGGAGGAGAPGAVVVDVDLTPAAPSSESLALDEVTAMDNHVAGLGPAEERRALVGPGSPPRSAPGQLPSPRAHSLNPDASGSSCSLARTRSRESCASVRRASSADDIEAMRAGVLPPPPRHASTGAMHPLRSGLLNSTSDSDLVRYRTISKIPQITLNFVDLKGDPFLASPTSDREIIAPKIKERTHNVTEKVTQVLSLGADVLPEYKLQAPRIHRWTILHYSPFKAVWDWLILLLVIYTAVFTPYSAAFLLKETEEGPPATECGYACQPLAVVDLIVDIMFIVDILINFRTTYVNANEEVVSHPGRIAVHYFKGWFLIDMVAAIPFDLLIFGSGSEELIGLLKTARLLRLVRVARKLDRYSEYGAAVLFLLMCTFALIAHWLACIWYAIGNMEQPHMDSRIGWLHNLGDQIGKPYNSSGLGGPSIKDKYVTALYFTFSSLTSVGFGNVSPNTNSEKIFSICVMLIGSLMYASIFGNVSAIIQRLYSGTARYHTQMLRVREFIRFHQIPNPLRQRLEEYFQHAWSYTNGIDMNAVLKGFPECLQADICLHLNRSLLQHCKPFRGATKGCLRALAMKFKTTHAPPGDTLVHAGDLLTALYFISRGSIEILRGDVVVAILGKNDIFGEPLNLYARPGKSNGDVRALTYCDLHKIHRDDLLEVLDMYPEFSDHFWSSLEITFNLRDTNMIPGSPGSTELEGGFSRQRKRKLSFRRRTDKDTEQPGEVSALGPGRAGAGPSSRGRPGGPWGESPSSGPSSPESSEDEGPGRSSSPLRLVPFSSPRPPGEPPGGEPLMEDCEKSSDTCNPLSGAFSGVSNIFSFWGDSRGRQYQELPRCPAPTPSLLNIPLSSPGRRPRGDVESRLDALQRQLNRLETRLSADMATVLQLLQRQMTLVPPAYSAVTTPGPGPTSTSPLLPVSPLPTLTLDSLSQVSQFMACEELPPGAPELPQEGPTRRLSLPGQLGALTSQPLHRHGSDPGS
row,Structure (SMILES),"hERG current change (%, negative = inhibition) at 10uM [%]"
1,CC1CN(c2nnnn2-c2ccccc2)CC(C)O1 (centres unmarked),-23.1
2,COc1ccc(Cl)cc1NC(=O)CN(C)C(=O)C1CC(=O)N(Cc2ccc(C)cc2)C1 (centres unmarked),-50
3,CCCCc1cc(=O)oc2cc(C)cc(OC(C)C(=O)NCc3cccnc3)c12 (centres unmarked),-19.7
4,COc1ccc(CC(=O)Nc2ccc(C#N)c(Cl)c2)cc1S(=O)(=O)N1CCOCC1,-68.1
5,COC(=O)CCCC(NC(=S)N1CC2C[C@@H](C1)Cn1c2cccc1=O)C(=O)OC (some centres unmarked),8.56
6,CCCCOCCCNC(=O)Cc1cccs1,1.1
7,C=CCn1c(SCC(=O)NC2CCS(=O)(=O)C2)nc2sc(CC)cc2c1=O (centres unmarked),-47.8
8,CC[N+](CC)(CC(=O)Nc1c(C)cccc1C)Cc1ccccc1.O=C([O-])c1ccccc1,14.7
9,N#Cc1cccc(C(=O)Nc2cccc(S(=O)(=O)N3CCCC3)c2)c1,2.83
10,CCOc1ccc2c(c1)C(c1cccs1)=NNC(c1cccnc1)=N2,-65.4
11,Cc1cccc(OCC(=O)N2CCN(Cc3cccnc3)CC2)c1.O=C(O)C(=O)O,-3.95
12,CCN(c1ccc(NC(=O)CSCc2c(C)noc2C)cc1)C(C)C,-7.72
13,CN(C)CCCNc1nc(-c2ccccc2)c2c(c1C#N)CC(C)(C)OC2,-57.4
14,Cc1cccc(C(=O)N(CCc2ccccc2)Cc2ccccc2)c1[N+](=O)[O-],4.17
15,Cc1nn(C)c(Cl)c1CN1CCCC(C(=O)Nc2cccc(-n3cccn3)c2)C1 (centres unmarked),-50.2
16,Cc1cccc(C(=O)Oc2ccc(/C=N/NC(=O)c3ccc(O)cc3)cc2)c1,28.6
17,Cc1cccc(NC(=S)NCCC(c2ccccc2)c2ccccc2)c1,12
18,O=C(c1cccc(C(F)(F)F)c1)C1CCCN(C(=O)C2CCOCC2)C1 (centres unmarked),-51.3
19,Cc1ccc2nc(NC(=O)C3CCN(S(=O)(=O)c4cnc[nH]4)CC3)sc2c1,6.57
20,Cc1ccc(CNC(=O)c2ccc(N3CCc4ccccc43)c([N+](=O)[O-])c2)cc1,3.31
21,CC(C)C(=O)NC(c1ccccc1Cl)c1c(O)ccc2ccccc12 (centres unmarked),7.79
22,CSc1snc(SCC(N)=O)c1C#N,20.6
23,COCc1ccc(CN2CCc3c([nH]c4ccccc34)C2CC(C)C)o1 (centres unmarked),-58.7
24,O=C(Cc1cccs1)Nc1nnc(SCC(=O)NC2CCCCC2)s1,7.84
25,COc1ccc(Oc2coc3cc(OC(=O)N4CCOCC4)ccc3c2=O)cc1,-25.3
26,CCOC(=O)C1(Cc2ccccc2)CCCN(Cc2ccncc2)C1 (centres unmarked),-17.4
27,O=C(OCC(=O)N1CCN(C(=O)c2ccco2)CC1)c1ccccc1C(=O)c1ccc(Cl)cc1,-64.8
28,COC(C(=O)Nc1ccnn1C1CCN(Cc2ccc(Cl)s2)CC1)c1ccccc1 (centres unmarked),-5.29
29,CCOc1ccc(N(CC(=O)NCc2ccccc2)S(C)(=O)=O)cc1,-10.9
